CYP2C19 inhib – blocks human cytochrome P450 2C19; CYP2C19 Supersomes, luciferin-H EGE luminescence, 30 min; inhibition, % at 5 µM; P33261; actives 21% (n = 96,000);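 active = CYP2C19 inhibition above a set limit at 5 µM in the primary screen, cut at about 50% in these data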
Target sequence (P33261 whole entry, looked up): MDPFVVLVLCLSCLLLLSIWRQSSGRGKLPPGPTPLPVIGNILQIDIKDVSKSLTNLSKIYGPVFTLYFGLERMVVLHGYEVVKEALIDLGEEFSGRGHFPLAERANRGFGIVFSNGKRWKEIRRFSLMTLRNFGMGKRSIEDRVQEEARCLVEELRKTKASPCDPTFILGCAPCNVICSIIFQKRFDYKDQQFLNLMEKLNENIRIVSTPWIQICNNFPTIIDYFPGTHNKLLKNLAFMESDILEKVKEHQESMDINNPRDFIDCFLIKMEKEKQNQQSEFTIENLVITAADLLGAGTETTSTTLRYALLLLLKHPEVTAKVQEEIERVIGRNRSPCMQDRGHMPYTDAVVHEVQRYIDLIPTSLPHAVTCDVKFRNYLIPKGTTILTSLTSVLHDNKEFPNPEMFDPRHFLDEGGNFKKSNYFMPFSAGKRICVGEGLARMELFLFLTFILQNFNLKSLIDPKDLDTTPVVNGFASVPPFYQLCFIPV
CYP2C9 inh – human CYP2C9 inhibition | P11712 | CYP2C9 Supersomes, luciferin-H conversion, luminescence | inhibition, % at 5 µM | actives 20% (n = 96,000);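 active = blocking of liver enzyme CYP2C9 beyond about 50% at 5 µM, limit read from the data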
Mac1 fbg inh – inhibitors of human CD11b/CD18 binding to fibrinogen. inhibition, % at 10 µM. P05107+P11215. K562 CD11b/CD18 adhesion to fibrinogen, ATPlite luminescence; Mn2+ added to activate the integrin. actives 0.54% (n = 93,000);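 active = primary inhibition of 50% or more at 10 µM, then 40% or more on retest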
CYP2C9 activ – activators of human CYP2C9; actives 1.4% (n = 96,000); recombinant CYP2C9, luciferin-H conversion, luminescence; stronger effect = higher value; factor 1 = untreated enzyme, 0 = blocked; activation factor at 5 µM;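 active = activation factor of 2 or more for CYP2C9 at a 5 µM dose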
CYP2C19 activ – cytochrome P450 2C19 (human) activation | P33261 | activation factor at 5 µM | recombinant CYP2C19, luciferin-H EGE luminescence; stronger effect = higher value; 0 = fully inhibited enzyme, 1 = untreated enzyme | 96,000 tested, under 10 active | AID 1025;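 active = activation factor of at least 2 at 5 µM in the primary screen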
Mac1 fbg enh – CD11b/CD18-fibrinogen binding enhancement | P05107+P11215 | actives 0.07% (n = 93,000) | K562 CD11b/CD18 adhesion to fibrinogen, ATPlite luminescence | AID 1499 | activation, % at 10 µM;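 active = 10 µM primary screen giving 50% or more activity, confirmed by 40% or more on retest at that dose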
Hits are given with their value; . = inactive; / = no result given. A selection: hits, their analogues and other compounds. The true share with any hit is near 28%.

SMILES | CYP2C19 inhib | CYP2C9 inh | Mac1 fbg inh | CYP2C9 activ | CYP2C19 activ | Mac1 fbg enh
COc1ccc(C2(C(=O)N3CCOCC3)CCOCC2)cc1OC | . | . | . | . | . | .
COC(=O)c1sccc1NC(=S)N1CC(C)CC(C)C1 (stereo unspecified) | 83 | 70 | . | . | . | .
CCCNC(=O)C1CN(S(=O)(=O)c2ccccc2)CCN1S(=O)(=O)c1ccccc1 (stereo unspecified) | . | . | . | . | . | .
COCCSc1ccccc1C(=O)Nc1cc(C)on1 | . | . | / | . | . | .
CCOC(=O)C(Oc1ccc2c(-c3ccc(OC)cc3)cc(=O)oc2c1C)c1ccccc1 (stereo unspecified) | . | 78 | / | . | . | /
CCN1CCN(c2nc3ccccc3nc2C(C#N)S(=O)(=O)c2ccc(C)cc2)CC1 (stereo unspecified) | . | . | . | . | . | .
CCOC(=O)c1cn[nH]c1N | . | . | . | . | . | .
CCn1cc(Br)c(C(=O)N(C)Cc2ccccc2)n1 | 92 | . | . | . | . | .
CCCN1C/C(=C/c2cccc([N+](=O)[O-])c2)C(=O)/C(=C/c2cccc([N+](=O)[O-])c2)C1 | 61.4 | . | . | . | . | .
CC(=O)Nc1nonc1NC(=O)c1ccc(C(C)(C)C)cc1 | . | . | . | . | . | .
CCOC(=O)CCC(=O)N1CCOCCN(C(=O)CCC(=O)OCC)CCOCC1 | . | . | . | . | . | .
COc1ccccc1C(=O)NCCCn1cc(Br)c(C)n1 | 73 | . | . | . | . | .
O=C(CN1CCN(C(=O)c2cccc(F)c2)CC1)NC1CCCCC1 | . | . | . | . | . | .
CCc1nc(N)c(C#N)c(-c2cccnc2)c1C | . | . | . | . | . | .
CCCNC(=O)c1cnc(Sc2ncc(C(F)(F)F)cc2Cl)n1C | . | 71 | . | . | . | .
COc1ccc(C(C)=O)cc1COC(=O)CNC(=O)c1cc(C)cc(C)c1 | / | / | . | / | / | .
N#CCCN1CCN(C(=S)c2ccc(-c3ccc(Cl)cc3)o2)CC1 | 62 | . | . | . | . | .
O=C(c1ccccc1)C1CCc2occc2C1=O (stereo unspecified) | . | . | . | . | . | .
Cc1cc(C(=O)OCC(=O)N(C)C2CCS(=O)(=O)C2)c(C)n1-c1ccccc1 (stereo unspecified) | . | . | . | . | . | .
O=C(NCCc1ccccn1)C1CC(=O)N(Cc2ccccc2Cl)C1 (stereo unspecified) | 68.1 | . | . | . | . | .
CCOC(=O)c1ccc(COC(=O)c2cc3ccccc3oc2=O)o1 | 52.2 | . | . | . | . | .
CC1CCCCN1S(=O)(=O)c1ccc(C(=O)Nc2sccc2C(N)=O)cc1 (stereo unspecified) | . | 97 | . | . | . | .
CCn1c(NCc2cccs2)nc2ccccc21 | 57.4 | . | . | . | . | .
C=CCn1c(SCC(=O)NCc2ccc3c(c2)OCO3)nc2scc(-c3ccc(F)cc3)c2c1=O | . | . | . | . | . | .
Cc1ccc(N(CC(=O)NCc2cccnc2)S(C)(=O)=O)cc1C | 83.9 | . | . | . | . | .
SMILES | CYP2C19 inhib | CYP2C9 inh | Mac1 fbg inh | CYP2C9 activ | CYP2C19 activ | Mac1 fbg enh
CN1CCN(C(=O)c2ccc(Cl)c(S(=O)(=O)N3CCCCC3)c2)CC1 | . | . | . | . | . | .
Cc1cc(S(=O)(=O)N2CCCCCC2)c(Cl)cc1Cl | 73.2 | . | . | . | . | .
CC(C)(C)n1nnnc1C(c1cccc(C#N)c1)N1CCCc2ccccc21 (stereo unspecified) | 90.9 | 93.9 | . | . | . | .
COC(=O)c1sc(NC(=O)c2cc(-c3ccccc3)nc3ccccc23)c(C#N)c1C | . | 64.5 | . | . | . | .
O=C(O)CSC12CC3CC(C1)CC(C(=O)O)(C3)C2 | . | . | . | . | . | .
O=C(O)CSc1nnc(-c2cccnc2)n1Cc1ccccc1 | . | . | . | . | . | .
C=CCn1c(SCC(=O)N2CC(=O)Nc3ccccc32)nc2scc(-c3cccs3)c2c1=O | 63 | 83 | . | . | . | .
CCSc1cnc(-c2ccccc2)n1CC | . | . | . | . | . | .
CSc1ccc(/C=N/NC(=O)CN2CCN(Cc3ccc(C)cc3)CC2)cc1 | / | / | . | / | / | .
CC1CCN(S(=O)(=O)c2ccc(Cl)cc2Br)CC1 | 67.6 | . | / | . | . | /
CCC(Oc1ccccc1)C(=O)Nc1ccc(S(=O)(=O)NCC2CCCO2)cc1 (stereo unspecified) | . | 91 | . | . | . | .
COc1ccc(S(=O)(=O)NCc2ccccc2Cl)cc1OC | 95.1 | . | . | 2.3 | . | .
COc1ccc(CCNC(=O)c2ccc(CNS(=O)(=O)c3cc(C)ccc3C)cc2)cc1OC | 76 | 100 | . | . | . | .
O=C(CCC(=O)N1CCc2ccccc21)Nc1ccccc1 | 92 | . | . | . | . | .
Cn1cccc1C(=S)N=P(C1CCCCC1)(N1CCOCC1)N1CCOCC1 | . | . | . | . | . | .
COCCNS(=O)(=O)c1ccc2c(c1)oc(=O)c1cc(S(=O)(=O)NCCOC)ccc12 | . | . | . | . | . | .
CC1=C(C(=O)OC(C)C)C(c2ccc(Br)s2)NC(=O)N1C (stereo unspecified) | 99.3 | 87.7 | . | . | . | .
CC1CCc2c(C(=O)N3CCN(S(=O)(=O)c4cccs4)CC3)csc2C1 (stereo unspecified) | 77.7 | 77.1 | . | . | . | .
Cc1ccc(-c2nc3ccccc3c(C(=O)NCc3cccs3)c2C)cc1 | 87.3 | 94.7 | . | . | . | .
O=C(Nc1ccccc1-c1ccccc1)c1ccco1 | . | . | . | . | . | .
NC(=O)c1nsc(C(=O)N(CC(=O)NCc2ccc3c(c2)OCO3)C2CCCC2)c1N | . | . | . | . | . | .
O=C(CSc1nccn1-c1ccccc1)NCc1ccc2c(c1)OCO2 | 99.7 | 98.5 | . | . | . | .
O=C(O)CCC(=O)Nc1ccc(Cc2ccc(NC(=O)CCC(=O)O)c(O)c2)cc1O | . | . | . | . | . | .
O=C(OCc1nc2ccccc2s1)C1CCN(S(=O)(=O)c2cccs2)CC1 | 82 | 95 | . | . | . | .
CC/C(=N\NS(C)(=O)=O)c1ccccc1 | . | . | . | . | . | .
SMILES | CYP2C19 inhib | CYP2C9 inh | Mac1 fbg inh | CYP2C9 activ | CYP2C19 activ | Mac1 fbg enh
Cc1c(C(=O)NCc2ccccn2)oc2ccccc12 | . | . | . | . | . | .
COC(=O)C(C)Oc1ccc2c3c(c(=O)oc2c1)CCCCC3 (stereo unspecified) | 74.9 | 81.9 | . | . | . | .
COc1ccc(C(c2nnnn2Cc2ccc(F)cc2)N2CCN(c3ccc(OC)cc3)CC2)cc1 (stereo unspecified) | . | . | . | . | . | .
CN(CC(=O)NCc1ccncc1)S(=O)(=O)c1ccccc1 | 94.3 | 83.4 | . | . | . | .
COc1ccccc1CNC(=O)CCCN1C(=O)COc2ccc(C)cc21 | 61.9 | . | . | . | . | .
COc1ccccc1CNC(=O)[C@@H]1CCCN1C(=O)C1CCN(S(=O)(=O)c2ccc(C)cc2)CC1 | . | . | . | . | . | .

Compound activity deposited in PubChem BioAssay by Sanford-Burnham Center for Chemical Genomics.
